Compounds without any hit were thinned out: in the full panel of roughly 83,000, 20% have a hit.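 Single-concentration screen, 48 h exposure, 96-well plates. Endpoint: percent growth. Below 10 = active.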 Calls of active or inactive are those of the source.
Each compound was assayed on BT-549 breast (assay: NCI-60 one-dose screen, 48 h (100 = growth as untreated, 0 = no growth, -100 = all killed)). Conditions: 10 µM unless noted.
Cn1c(=O)c2[nH]c(SC/C(=N/O)c3ccc(Br)cc3)nc2n(C)c1=O was tested, and the growth was 28.3% (inactive).
For Cc1c2ncccc2nc2[nH]c3ccc(OCCN(C)C)cc3c12, the growth was 63.2% (inactive).
With COc1ccc(-c2cc(C(=O)N3N=C(c4ccc(N)cc4)CC3c3ccc(Cl)cc3)c3ccccc3n2)cc1 (stereo not drawn) the growth was 8.43% (active).
Cc1oc(-c2ccc(Cl)cc2)nc1C1=NN(C(=O)c2ccncc2)C(c2ccccc2)C1 (stereo not drawn) was tested, and the growth was 89.7% (inactive).
In the case of Nc1cc(C(=O)O)cc(-n2c(O)c(C=C3N=c4ccccc4=N3)sc2=S)c1, the growth is reported as 103% (inactive).
In the case of Nc1ncnc2c1N=C(c1ccc(F)cc1)CC(c1cccc(Nc3ccnc4cc(Cl)ccc34)c1)N2 (stereo not drawn), the growth is reported as 99.9% (inactive).
In the case of CCNC(=O)N1CCc2c(Br)c3c(c(OC)c2C1Cc1ccc(OC)cc1)OCO3 (stereo not drawn), the growth is reported as 30% (inactive).
With Nc1nc2ccccc2c2c(=O)c3cc(Cl)ccc3sc12 the growth was 105% (inactive).
Cc1ccc(S(=O)(=O)c2nc(-c3ccccc3)oc2SCC(N)=O)cc1 was tested, and the growth was 106% (inactive).
With CCCN(CCSSCCNc1nc(N(C)O)nc(N(C)O)n1)c1nc(N(C)O)nc(N(C)O)n1 the growth was 7.99% (active).
For COc1cc(C=C2C(=O)NC(=S)NC2=O)cc(CN2CCCC2)c1O, the growth was 114% (inactive).
In the case of Cc1cc(C)c2c(c1)N(C)c1ncnc(-n3c(C)nc4cc(C)ccc43)c1CC2C (stereo not drawn), the growth is reported as 59.2% (inactive).
In the case of COC1/C=C/OC2(C)Oc3c(C)c(O)c4c(O)c(c(/C=N/N(c5ccccc5)c5ccccc5)c(O)c4c3C2=O)NC(=O)C(C)=C/C=C/C(C)C(O)C(C)C(O)C(C)C(OC(C)=O)C1C (stereo not drawn), the growth is reported as 88.9% (inactive).

Reference: PubChem BioAssay (NCI)
